# Measurements from PubChem BioAssay AID652010 (The Scripps Research Institute Molecular Screening Center, 2013).
# Hit rate of the full screen: of about 370,000 compounds, about 4,100 (1.1%) were called active.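 The calls were made as follows: active = inhibition above the mean over all tested compounds plus 3 SD (cut at about 3.6% in these data); inactive = the rest.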 Only a selection was taken, and actives are over-represented in it overall.
# Test: relief of DAX-1 repression of SF-1 activity – cell-based, luminescence, SF-1 (NR5A1), full-length DAX-1, primary screen (AID 652010);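 also: 0% = DAX-1 cells with DMSO and 100% = cells lacking DAX-1 with DMSO; higher inhibition means more luminescence from relief of DAX-1 repression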
# Conditions: HEK293T StAR-luciferase reporter, SF-1/DAX-1 repression relief; at 6.8 µM; active compounds read high
row,Structure (SMILES),inhibition
1,O=C(CCCCCN1C(=O)C2C3C=CC(C3)C2C1=O)Nc1ccccc1 (stereo not given),1.39% (inactive)
2,Cc1cc(=O)[nH]c(SCC(=O)Nc2ccc(F)cc2F)n1,0.67% (inactive)
3,Cc1cccc(NC(=O)C(C)N2C(=O)C3C4CC(C(Br)C4Br)C3C2=O)c1 (stereo not given),-0.17% (inactive)
4,CN(C)CCN(C(=O)C1=COCCO1)c1nc2ccc(Cl)cc2s1,4.61% (active)
5,Cc1ccc(Cc2c(-c3ccc(Cl)cc3)nc3c4ccccc4ccn23)cc1,-0.2% (inactive)
6,O=C(COC(=O)/C=C/c1ccc2c(c1)OCO2)NC1CCS(=O)(=O)C1 (stereo not given),0.14% (inactive)
7,Cc1ccc(Cn2cc(CN3[C@@H](CC(C)C)COc4ccc(Cl)cc4S3(=O)=O)nn2)cc1,0.88% (inactive)
8,COC(=O)[C@]12C[C@H](CC(=O)NCCc3ccccc3OC)C(=O)N(Cc3ccco3)C1=C[C@H](C(C)C)O[C@@H]2C1CC1,-0.45% (inactive)
9,CC(C)(C)NC(=O)Cn1cnc2cc([N+](=O)[O-])ccc2c1=O,0.18% (inactive)
10,COc1ccc(C(=O)NCC[N+](C)(C)C)cc1,4.67% (active)
11,CN(C)S(=O)(=O)c1ccc(C(=O)NCC2(N3CCOCC3)CCCCC2)cc1,3.47% (inactive)
12,O=C(C1CCCO1)N(c1ccc(F)cc1)C1C=CS(=O)(=O)C1 (stereo not given),-0.69% (inactive)
13,O=C(Nc1ncccc1O)c1ccc(C(=O)c2ccccc2)cc1,69.9% (active)
14,Cc1cc(C)cc(N(CCC#N)C(=O)CN2C(=O)NC3(CCCC3)C2=O)c1,-0.09% (inactive)
15,COC(=O)[C@]12C[C@H](CC(=O)NCCc3ccccc3OC)C(=O)N(Cc3ccccc3)C1=C[C@H](C(C)C)O[C@@H]2C1CC1,0.15% (inactive)
16,Cc1ccc(-n2c(SCC(=O)Nc3ccc(S(=O)(=O)Nc4nccs4)cc3)nnc2-c2cccnc2)cc1,0.65% (inactive)
17,CCCCNC(=O)C[C@H]1C(=O)N(Cc2ccc(OC)cc2)C2=CCCC[C@@]21C(=O)OCC,-0.74% (inactive)
18,Cc1ccc(S(=O)(=O)N2CCN(C(=O)COC(=O)CNC(=O)c3ccc(C(C)(C)C)cc3)CC2)c(C)c1,-0.26% (inactive)
19,CCOC(=O)[C@]12CCCCC/C=C\1N(Cc1ccc(OC)cc1)C(=O)[C@H]2CC(=O)NCCCN1CCCC1=O,0.28% (inactive)
20,Clc1ccc(-n2c(COc3ccccc3)nnc2SCc2nc3ccccc3[nH]2)cc1,0.06% (inactive)
21,O=S(=O)(c1cccs1)N1CCCc2nc(-c3ccc(Br)cc3)ccc21,0.56% (inactive)
22,CCOC(=O)[C@]12CCCC3=C1N(CCC3)C(=O)[C@@H](CC(=O)NCc1cccs1)C2,0.02% (inactive)
23,CN(Cc1ccccc1)C(=O)COC(=O)/C=C/c1ccc2c(c1)OCO2,0.06% (inactive)
24,CN(C)Cc1cn(-c2ccc(-c3noc4c3C(=O)N(CC(=O)N3CCOCC3)CC4)cc2)nn1,-0.33% (inactive)
25,CC(=O)OCCN1CCCC12CCC(c1ccccc1)CC2 (stereo not given),-0.24% (inactive)

row,Structure (SMILES),inhibition
1,O=C(O)Cn1c(Cc2ccccc2)nc2ccccc21,0.13% (inactive)
2,Cc1cccc(NC(=S)N2CCC(C(=O)c3ccc(F)cc3)CC2)c1,0.4% (inactive)
3,Cc1ccc(S(=O)(=O)NCC(=O)Nc2ccc3c(c2)OCCO3)cc1,-0.38% (inactive)
4,COc1ccc(NC2=CC(=S)NC(C)(C)C2)cc1,-0.32% (inactive)
5,CN(C)[C@H]1CCN(c2cccc3c2S(=O)(=O)N2CC[C@H](C2)O3)C1,0.33% (inactive)
6,COc1cc(/C=N/O)ccc1OCc1ccc([N+](=O)[O-])cc1,4.6% (active)
7,CCCC[C@H]1C2CC(OC(=O)NCc3ccccc3)C(C2)[C@H]2CCCCN21 (stereo not given in full),-0.27% (inactive)
8,N#Cc1c(NC(=O)c2ccc(N3CCOCC3)c([N+](=O)[O-])c2)sc2c1CCCC2,0.44% (inactive)
9,COc1cccc(Cn2cc(COC(=O)Nc3ccc(F)cc3)nn2)c1,-0.2% (inactive)
10,COC(=O)C1CN(CC(C)C)CCS(=O)(=O)N1Cc1ccc(C)cc1 (stereo not given),-0.97% (inactive)
11,Cc1ccc(C)c(NC(=O)CCS(=O)(=O)c2ccccc2)c1,0.88% (inactive)
12,CC(C(=O)N1CCc2ccccc21)N(C)CC(=O)Nc1ccc(F)cc1 (stereo not given),-0.82% (inactive)
13,O=C(Nc1ccn(Cc2ccccc2)n1)c1cccc(F)c1,4.43% (active)
14,Cc1ccc(CN2CCCCC(NC(=O)C3CCCCC3)C2=O)cc1 (stereo not given),-1.69% (inactive)
15,O=C(c1cnn2ccccc12)N1CCc2ccccc21,6% (active)
16,Cc1ccccc1NC(=O)COC(=O)c1ccc(Sc2ncn[nH]2)c([N+](=O)[O-])c1,2.48% (inactive)
17,COC(=O)[C@@]12CCCCC3=C1N(CCC3)C(=O)[C@H]2CC(=O)NCc1cccc2ccccc12,-0.9% (inactive)
18,CCC(NC(=O)C1C2C=CC3(CN(Cc4ccccc4)C(=O)C13)O2)c1ccccc1 (stereo not given),-0.13% (inactive)
19,COc1ccc(-n2c(SCC(=O)Nc3ccc4cn[nH]c4c3)nnc2-c2cccnc2)cc1,0.02% (inactive)
20,Cc1ccsc1C(=O)OCC(=O)NCCc1ccccc1,3.66% (active)
21,C=C(C)C#CC(Cc1ccccc1)NCC1CC1 (stereo not given),-0.89% (inactive)
22,CC(C)(C)n1nc2c(c1NC(=O)c1ccc(S(=O)(=O)N3CCCC3)cc1)CS(=O)C2 (stereo not given),-0.67% (inactive)
23,CCCOc1ccc(C(=O)NCCc2ccccc2)cc1,5.47% (active)
24,CN(C)C(=O)CSc1n[nH]c(-c2ccco2)n1,-0.67% (inactive)
25,O=[N+]([O-])c1ccc2oc(-c3cccc(O)c3)nc2c1,5.24% (active)

row,Structure (SMILES),inhibition
1,Cc1ccc(C(=O)C2CCN(CC(=O)NCCC(C)C)CC2)cc1,-0.3% (inactive)
2,Cc1cc2oc(C(=O)Nc3c(C)n(C)n(-c4ccccc4)c3=O)c(C)c2cc1Cl,-0.22% (inactive)
3,O=C(Nc1ccc(N2CCOCC2)c(Cl)c1)c1ccc(S(=O)(=O)N2CCOCC2)cc1,-0.43% (inactive)
4,CCOc1cc(/C=N/O)ccc1OCc1ccccc1F,0.47% (inactive)
5,NS(=O)(=O)c1ccc2nc(NC(=O)CS(=O)(=O)c3ccc(F)cc3)sc2c1,0.31% (inactive)
6,O=C(NCCc1c[nH]c2ccccc12)c1cc2ccccc2oc1=O,6.37% (active)
7,Brc1ccc2nc(N3CCCC3)sc2c1,7.95% (active)
8,CCN(CC(=O)Nc1c(F)cccc1F)C(=O)c1ccc(-c2ccccc2)cc1,0.8% (inactive)
9,C[C@H](C(=O)N(C)c1ccccc1)[C@@H](O)c1ccc2ccccc2c1,0.19% (inactive)
10,CCCCCCNC(=O)O[C@H]1CN(C(=O)OC(C)C)N(C(=O)OC(C)C)[C@@H]2CN(S(=O)(=O)c3ccc(C)cc3)C[C@]12O,4.45% (active)
11,COc1ccc(-n2c(SCC(=O)Nc3ccc4c(c3)OCCO4)nnc2-c2ccc(Cl)cc2)cc1,0.07% (inactive)
12,O=C(CSc1nc2ccccc2n1Cc1ccccc1Cl)N/N=C\c1c[nH]c2ccccc12,-0.91% (inactive)
13,CCN(C(=O)CSc1cccc[n+]1[O-])c1ccccc1,-1.71% (inactive)
14,CCOC(=O)N1CCN(C(=O)C2CCN(S(C)(=O)=O)CC2)CC1,0.3% (inactive)
15,CCOC(=O)c1c(S(=O)(=O)Nc2cccc(Cl)c2)c(C)n(C)c1C,1.63% (inactive)
16,O=C(N1CCOCC1)N1CC[C@H]2[C@H](CCCN2Cc2ccc(F)cc2)C1,0.58% (inactive)
17,CC(C)(CNC(=O)c1ccc(Cl)c(S(=O)(=O)N2CCc3ccccc3C2)c1)N1CCOCC1,-2.85% (inactive)
18,O=C(CCCCCN1C(=O)C2C3C=CC(C3)C2C1=O)Nc1ccccn1 (stereo not given),-0.18% (inactive)
19,CC(C)(O)C#Cc1ccc(CNC[C@H]2O[C@@H](n3cnc4c(=O)[nH]c(N)nc43)[C@H](O)[C@@H]2O)s1,5.95% (active)
20,COC(=O)c1ccccc1Oc1c(F)c(F)nc(N2CCOCC2)c1F,0.02% (inactive)
21,COc1cc(Cl)ccc1OCc1cc(C(=O)N2CC[C@@H]3CCCC[C@H]3C2)no1,3.53% (inactive)
22,Cc1nn(-c2ccccc2)c2c1C(c1cccc([N+](=O)[O-])c1)N(c1ccccc1)C(=O)N2 (stereo not given),-0.06% (inactive)
23,Cc1ccc(C(=O)NNC(=O)c2ccc3c(c2)OCCO3)cc1,5.23% (active)
24,CCCCOCCCNC(=O)C[C@H]1C[C@@]2(C(=O)OC)C(=C[C@H](COCc3ccccc3)O[C@@H]2C)N(Cc2cccc3ccccc23)C1=O,-0.91% (inactive)
25,Cc1nn2c(c1-c1ccccc1)N=C(c1ccco1)CC2c1ccccc1 (stereo not given),-0.86% (inactive)

row,Structure (SMILES),inhibition
1,CN(C)S(=O)(=O)c1cccc(C(=O)N/N=C\c2ccco2)c1,0.25% (inactive)
2,CCCCNC(=O)C[C@@H]1C(=O)N(CCc2ccc(Cl)cc2)C2=CCCC[C@]21C(=O)OCC,-1.99% (inactive)
3,COc1cc(OC)cc(-c2cc3ccc(F)cc3cn2)c1,1.37% (inactive)
4,O=C(NCC1(N2CCCCC2)CCCCC1)c1ccc(NS(=O)(=O)c2ccc(F)cc2)cc1,10.6% (active)
5,O=C(Nc1cc(F)ccc1F)c1ccc2c(=O)n3c(nc2c1)CCC3,3.87% (active)
6,CC(=O)Nc1nc2ncccn2c1-c1ccc(C(F)(F)F)cc1,-0.41% (inactive)
7,Fc1ccc2cnc(-c3ccccc3)cc2c1,9.42% (active)
8,COc1ccc(CN(CCN2CCOCC2)C(=O)c2ccc(C)cc2)cc1OC,1.29% (inactive)
9,O=C(NCC1CCCO1)c1ccc(S(=O)(=O)Nc2ccc(F)cc2)cc1 (stereo not given),0.67% (inactive)
10,O=C(Nc1cccc([N+](=O)[O-])c1)N1CCc2ccccc2C1,4.21% (active)
11,COc1cccc(N(C)C(=O)[C@@H](C)[C@@H](O)c2ccc3ccccc3c2)c1,-0.75% (inactive)
12,Cc1cc(-c2ccccc2)n2nc(C)c(-c3ccccc3)c2n1,0.27% (inactive)
13,O=C(NCCOc1ccccc1)c1ccccc1F,6.99% (active)
14,CC(C)CNS(=O)(=O)CC1NCCc2ccccc21 (stereo not given),-0.78% (inactive)
15,COC(=O)c1sc(NC(=O)c2ccc(OC)cc2OC)nc1C,4.67% (active)
16,O=C(COC(=O)c1ccc2ncsc2c1)Nc1ccc(Cl)cc1,-0.21% (inactive)
17,COc1cccc(CNC(=O)[C@H]2CCCN2C(=O)[C@H]2CCCN2C(=O)C2CCCCC2)c1,-1.49% (inactive)
18,Cc1ccc(C(=O)Nc2ccc3c(c2)OCCO3)cc1S(=O)(=O)N1CCOCC1,1.01% (inactive)
19,Cc1ccc2nc(-c3ccccc3)c(CC3CCCCC3)n2c1,3.67% (active)
20,N#Cc1ccc(-c2nc3cc(C#N)c(C#N)cc3nc2-c2ccccc2)cc1C#N,-0.36% (inactive)
21,COC(=O)C1CN(CCc2ccccc2)CCS(=O)(=O)N1Cc1cccc(Cl)c1 (stereo not given),-1.7% (inactive)
22,NC(=O)CSc1nnc(NC(=O)c2ccc3ccccc3c2)s1,6.15% (active)
23,O=C(Nc1ncccc1O)c1ccc(S(=O)(=O)N2CCCCCC2)cc1,6.81% (active)
24,COC(=O)c1ccc2nc(-c3ccccc3)c(Cc3ccc(OC)cc3C)n2c1,3.05% (inactive)
25,C=CCN1C(C(=O)OC)CN(Cc2cn(Cc3ccccc3)nn2)CCS1(=O)=O (stereo not given),-0.18% (inactive)
